High-throughput results (PubChem)
This is a sample that favours compounds with a hit; in the whole collection about 3% have one here.
MITF act: activators of MITF-driven TRPM1 promoter reporter, primary screen, cell-based, SK-MEL-5, luciferase, single point; SK-MEL-5 TRPM1-promoter luciferase, 24 h; % of positive control, neutral wells = 0; activation, % at 12.5 µM; 0.75% of 300,000 active;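 active = mean activation of at least 80% with every replicate also reaching 80%; inconclusive = mean reaches 80% but some replicate falls short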;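 also: 0% = neutral control wells and 100% = parthenolide positive control wells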
C2C12 statin: suppressors of statin myotoxicity in C2C12 myotubes, primary screen, cell-based, single point, plate reader. C2C12 myotubes + simvastatin, ATP luminescence, 48 h; scaled: DMSO 0, geranylgeraniol control 100. 0.78% of 330,000 active. AID 602340, 2012. rescue of ATP level, % at 7.49 µM;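 active = mean ATP rescue above about 67%, or every replicate alone reaching that limit, limit read from the data, passing the limit was not always enough; inconclusive = no clear call, values can overlap the other calls; inactive = mean under the limit and some replicate under it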;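 also: myotubes were challenged with 10 µM simvastatin during compound exposure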
esBAF inh: Bmi1 luciferase reporter increase in mESCs, primary screen, esBAF inhibitor project, mouse ES cells, Bmi1 luciferase knock-in, single point. reporter increase, % at 12.5 µM. AID 602393, 2012. 2% of 350,000 active. 24 h; 100% = twice the neutral-well signal; in the data active = activation above about 40%; inconclusive = no clear call, values can overlap the other calls;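 also: 0% = median of the plate's neutral control wells and 100% = double that signal; a rise in the Bmi1 reporter signal indicates esBAF inhibition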
Wnt act: Wnt/beta-catenin pathway activators, primary screen, cell-based, plate reader, single point; AID 743398, 2014; 1.2% of 300,000 active; activation, % at 9.35 µM; Wnt/beta-catenin reporter cell assay, activator; in the data active = activation above about 30%, passing the limit was not always enough; inconclusive = no clear call, values can overlap the other calls;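 also: 0% = neutral control wells and 100% = positive control wells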
The depositor's hits bear a star; ? = inconclusive; · = not tested or not shown; ! = not active in a repeat.

SMILES	MITF act	C2C12 statin	esBAF inh	Wnt act
Cn1cc(Br)c(C(=O)NNC(=O)c2ccc(Cl)cc2)n1	19	-1	30	51*
COc1ccc(NC(=S)Nc2ncccc2C)cc1OC	64	·	·	15
N#Cc1ccccc1NC(=S)NC(=O)c1cccs1	-9	20	45*	9
C[C@@H]1CCCCO[C@H](CN(C)C)[C@H](C)CN([C@H](C)CO)C(=O)c2cc(NC(=O)Cc3ccccc3)ccc2O1	·	-7	-3	·
N#Cc1cn(-c2ccccc2)nc1-c1ccc2c(c1)OCCO2	123*	1	51*	0
CCc1ccc(NC(=O)c2cc(-c3ccco3)on2)cc1	101*	10	66*	·
N#Cc1ccsc1NC(=O)CN1C(=O)NC2(CCCC2)C1=O	-1	18	45*	8
CCCc1nc2oc3c(NCC(C)O)ncnc3c2c2c1CCCC2 (stereo unspecified)	·	·	·	38*
Cc1ccc(SCCN2CCC(C(C)(C)C)CCC2=O)cc1 (stereo unspecified)	46	7	25	9
N#C/C(C(=O)N1CCOCC1)=C1/SC(Cc2ccccc2Cl)C(=O)N1c1ccccc1 (stereo unspecified)	3	·	·	35*
O=C(/C=C/c1ccc(Cl)c([N+](=O)[O-])c1)Nc1cccnc1	20	·	53*	0
Nc1cccc(-c2nc3ccccc3[nH]2)c1	61	-9	62*	·
COc1ccc2[nH]c(=O)c(CN(C)C(=O)COc3ccccc3)cc2c1	-1	72*	-6	·
CN(C)CCCNC(=O)C[C@H]1CC[C@H]2[C@@H](COc3ccc(NC(=O)C4CCC4)cc3C(=O)N2C)O1	·	20	-5	·
COc1ccc(NC(=O)N(C)C[C@H]2Oc3c(NS(=O)(=O)c4ccc(Cl)cc4)cccc3C(=O)N([C@H](C)CO)C[C@@H]2C)cc1	·	-31	4	·
Cc1cc(C)c(C#N)c(N2CCCC(C(N)=O)C2)n1 (stereo unspecified)	6	170*	-3	·
COc1ccc2c(c1)CC/C(=C/c1ccncc1)C2=O	-4	-1	10	·
CC(C)CC#Cc1cnc2c(c1)C(=O)N([C@@H](C)CO)C[C@H](C)[C@@H](CN(C)C(=O)c1ccccc1F)O2	·	-1	-2	·
Cc1ccccc1-c1cnc(C(O)c2ccc(F)cc2)[nH]1 (stereo unspecified)	·	·	·	1
Cc1cccc(S(=O)(=O)N[C@H]2CC[C@H](CCNS(=O)(=O)c3ccccc3F)O[C@H]2CO)c1	·	2	1	·
COc1ccc(C(=O)Nc2ccc3c(c2)C(=O)N(C)C[C@@H](OC)[C@H](C)CN(C)[C@@H](C)CO3)cc1	·	-7	1	·
COc1ccc(NC(=O)c2oc3ccccc3c2NC(=O)C2CC2)cc1OC	18	-5	13	1
C=C(C)COC(=O)c1ccccc1C(=O)OCC1(C)CO1 (stereo unspecified)	7	98*	·	7
CCCC(=O)N1CCN(c2nc3ccc(Cl)cc3s2)CC1	77	40	52*	2
O=C(Nc1ccccc1N1CCCC1)c1ccc(Br)o1	10	2	3	·
SMILES	MITF act	C2C12 statin	esBAF inh	Wnt act
Cc1cc(C)c(C#N)c(SCC(=O)N2CCN(Cc3ccccc3)CC2)n1	·	140*	3	0
COc1ccc(NC(=O)N(C)C[C@H]2Oc3ccc(NC(=O)Cn4cnnn4)cc3CC(=O)N([C@H](C)CO)C[C@@H]2C)cc1	·	-19	3	·
COc1ccc(OC)c(C(=O)c2coc3ccc(O)cc23)c1	·	12	34	8
CO[C@H]1CN(C)C(=O)c2cc(NC(=O)NC3CCCCC3)ccc2OC[C@H](C)N(C)C[C@@H]1C	·	-16	1	·
CC(C)Sc1nc2ccccc2n1CC(N)=O	·	9	-2	44*
COc1ccccc1NC(=O)CCC(=O)Nc1nnc(C2CCCCC2)s1	-3	-15	2	34*
CC(C)(C)n1cnc2cc(NCc3cccs3)ccc21	63	1	52*	5
CC(=O)c1cccc(N/C=C\C(=O)c2ccc(C)cc2)c1	70	·	·	·
O=C(NC1CCCCC1)c1ccc2ccccc2c1	·	-12	56*	49*
c1ccc(Nc2nnc(-c3cccc4ccccc34)o2)cc1	·	·	·	38*
CC(C)(C)NC(=O)CN(Cc1cccs1)C(=O)CNS(=O)(=O)c1ccc(F)cc1	-1	·	·	23
Cc1[nH]nc(N)c1N=Nc1ccc(Br)cc1	·	·	·	8
Cn1cnc(CCNC(=O)C[C@H]2CC[C@@H]3[C@H](COC[C@@H](O)CN3C(=O)Nc3ccc(F)cc3)O2)c1	·	4	-1	·
Cc1ccc(S(=O)(=O)N(C)C[C@@H]2OCCCC[C@H](C)Oc3ccc(NC(=O)Nc4ccc5c(c4)OCO5)cc3C(=O)N([C@H](C)CO)C[C@H]2C)cc1	·	·	3	·
O=c1[nH]c(N2CCN(c3ccccc3)CC2)nc2c1CCCC2	-21	·	·	·
C[C@@H]1CN([C@H](C)CO)C(=O)Cc2cc(NC(=O)Nc3ccc(F)cc3)ccc2O[C@H]1CN(C)C(=O)Nc1ccc(C(F)(F)F)cc1	·	3	1	·
C[C@@H]1CCCCO[C@H](CN(C)C(=O)CCC(F)(F)F)[C@@H](C)CN([C@H](C)CO)C(=O)c2cc(NC(=O)Nc3ccc4c(c3)OCO4)ccc2O1	·	-10	2	·
Cc1cccc(NC(=O)COc2ccccc2)c1	62	1	12	4
O=C1c2ccccc2NC(c2ccccc2)N1Cc1ccco1 (stereo unspecified)	-2	9	62*	·
CCOC(=O)c1c(C)nc(C)c(C(=O)OCC)c1-c1ccc(OC)cc1	-5	0	-10	1
CNC[C@@H]1Oc2ccc(NS(=O)(=O)c3ccc(C)cc3)cc2C(=O)N([C@H](C)CO)C[C@@H]1C	·	7	-1	·
CCNC(=O)C[C@H]1CC[C@@H]2[C@@H](COc3ccc(NC(=O)c4ccc5c(c4)OCO5)cc3C(=O)N2C)O1	·	18	8	·
